The values below come from PubChem BioAssay (Tox21).

Structures are written as SMILES. Records with an inconclusive call do not appear. A call without a number means that no potency is given here. The source made the active and inactive calls. Calls come from the whole dose curve; as a rule, active = well fitted cell-killing curve with a large enough effect in the repeat runs; inconclusive = weak or mixed curves, or effect the other way; inactive = flat fitted curve, though single readings scatter.

One experiment can be described thus: cAMP Responsive Elements (CRE) small molecule antagonists, cell-based qHTS assay: qHTS cell viability counter screen (AID 2060913). Note: nearly all actives have a fitted effect of over 40% in size. To be noted: CRE-bla HEK293T viability, CellTiter-Glo luminescence, 5 h; series mostly up to 92.4 µM. The method in brief:
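CRE-bla HEK293T cells were seeded in assay medium with 10% dialyzed FBS, incubated 18 hrs at 37 C, then exposed to compounds plus 0.25 uM final NKH477 for 3 hrs. Viability was read by CellTiter-Glo luminescence after 30 min, in the same wells.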
Turning to `O=Cc1cccc(Br)c1`, the Potency result was “inactive”.

As for `CCc1ncc(C)[nH]1`, the Potency result was “inactive”.

As for `O=C(O)Cc1cc(I)c(Oc2ccc(O)c(I)c2)c(I)c1`, the Potency result is “inactive”.

Consider `Nc1c2ccccc2nc2ccccc12`, for which the Potency result is “inactive”.

On to `CCNC(=O)/C=C/c1cccc(Br)c1`, for which the Potency entry is “inactive”.

As to `COc1cc(-c2ccc(N=C=O)c(OC)c2)ccc1N=C=O`, the Potency entry was “inactive”.

In the case of `O=C(O)c1cccc(C(F)(F)F)c1`, the Potency result is “inactive”.

Consider `N#Cc1ccccc1O`, for which the Potency result is “inactive”.

On to `Cc1ccc(C(N)=O)cc1N`, for which the Potency entry was “inactive”.

On to `CCSC(=O)N(CC(C)C)CC(C)C`, for which the Potency entry was “inactive”.

On to `O=C(O)CCNC(=O)c1ccccc1`, for which the Potency entry was “inactive”.

As to `OCCc1ccncc1`, the Potency result was “inactive”.

`O=C(O)c1cccc([N+](=O)[O-])c1`: the Potency entry is “inactive”.

In the case of `Nc1ccc(Cl)cc1[N+](=O)[O-]`, the Potency entry is “inactive”.

The nature of the next experiment: cAMP Responsive Elements (CRE) small molecule agonists, cell-based qHTS assay: qHTS cell viability counter screen (AID 2060914). Note: nearly all actives have a fitted effect of over 50% in size. To be noted: CRE-bla HEK293T viability, CellTiter-Glo luminescence, 5 h; series mostly up to 92.4 µM. Put shortly: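 HEK 293T CRE-bla; DMEM + 10% dialyzed FBS, 25 mM HEPES; 18 h pre-incubation; compound 3 h, 37 °C/5% CO2; CellTiter-Glo added after reporter read; luminescence after 30 min RT.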
For orientation: Quantitative high-throughput screening tests each substance at several concentrations.
`CCc1cccc(CC)c1`: the Potency entry was “inactive”.

On to `O=C(O)CCC(=O)C(=O)O`, for which the Potency entry is “inactive”.

Turning to `O=C(O)c1cn(-c2ccc(F)cc2)c2cc(N3CCNCC3)c(F)cc2c1=O`, the Potency entry was “inactive”.

On to `CC(CN=Cc1ccccc1O)N=Cc1ccccc1O` (centres undefined), for which the Potency result was “inactive”.

`CCN(Cc1cccc(S(=O)(=O)O)c1)c1ccc(C(=C2C=CC(=[N+](CC)Cc3cccc(S(=O)(=O)[O-])c3)C=C2)c2ccccc2)cc1`: the Potency result was “inactive”.

As for `Cc1cn[nH]c1`, the Potency entry is “inactive”.

As for `CCOCCOCCOCCO`, the Potency entry is “inactive”.

Regarding `NCCN1CCNC1=O`, the Potency entry was “inactive”.

Take `O=C(O)Cc1ccc(Cl)cc1Cl`: the Potency result is “inactive”.

On to `CCCCN(CCC(=O)OCC)C(C)=O`, for which the Potency result is “inactive”.

As to `Cc1cnc(C)c(C)n1`, the Potency result is “inactive”.

As for `C=C(C)C(=O)OCCOC(=O)CC(C)=O`, the Potency entry is “inactive”.

For the compound `C=CCOc1cc(Cl)ccc1C(=O)NCCN(CC)CC`, the Potency entry is “inactive”.

As to `CC(C)=CCOC(=O)c1ccccc1`, the Potency entry was “inactive”.

As for `Nc1ccn([C@@H]2O[C@H](CO)[C@@H](O)C2O)c(=O)n1` (some centres undefined), the Potency entry was “inactive”.

For the compound `O=c1[nH]cccc1O`, the Potency result was “inactive”.

Turning to `CCN(CC)c1cccc(C)c1`, the Potency entry was “inactive”.

As to `CN/C(=C\[N+](=O)[O-])NCCSCc1ccc(CN(C)C)o1`, the Potency entry is “inactive”.

Regarding `CCCCCCC1CCCC(=O)O1` (centres undefined), the Potency result was “inactive”.

On to `CS(C)(=O)=O`, for which the Potency result was “inactive”.

Consider `CCCCCCCCC(CO)CCCCCC` (centres undefined), for which the Potency entry was “inactive”.

Consider `CCCCN1CCCC[C@H]1C(=O)Nc1c(C)cccc1C`, for which the Potency entry was “inactive”.

As to `O=[N+]([O-])c1ccc(F)cc1F`, the Potency result was “inactive”.

Turning to `O=C(CCCN1CCC(O)(c2cccc(C(F)(F)F)c2)CC1)c1ccc(F)cc1`, the Potency result is “inactive”.

Regarding `Cc1ccnc2c1NC(=O)c1cccnc1N2C1CC1`, the Potency entry is “inactive”.

Turning to `CCCN(CCC)C(=O)SCC`, the Potency result is “inactive”.

For the compound `O=Cc1cccc(Br)c1`, the Potency result is “inactive”.

In the case of `CCc1ncc(C)[nH]1`, the Potency entry is “inactive”.

Regarding `O=C(O)Cc1cc(I)c(Oc2ccc(O)c(I)c2)c(I)c1`, the Potency entry is “inactive”.

On to `Nc1c2ccccc2nc2ccccc12`, for which the Potency entry is “inactive”.

For `CCNC(=O)/C=C/c1cccc(Br)c1`, the Potency result was “inactive”.

Regarding `COc1cc(-c2ccc(N=C=O)c(OC)c2)ccc1N=C=O`, the Potency entry was “inactive”.

As to `O=C(O)c1cccc(C(F)(F)F)c1`, the Potency result was “inactive”.

With `N#Cc1ccccc1O`, the Potency entry is “inactive”.

As for `Cc1ccc(C(N)=O)cc1N`, the Potency result is “inactive”.

As to `CCSC(=O)N(CC(C)C)CC(C)C`, the Potency result was “inactive”.

`O=C(O)CCNC(=O)c1ccccc1`: the Potency result is “inactive”.

For the compound `OCCc1ccncc1`, the Potency entry was “inactive”.

`O=C(O)c1cccc([N+](=O)[O-])c1`: the Potency entry was “inactive”.

On to `Nc1ccc(Cl)cc1[N+](=O)[O-]`, for which the Potency result was “inactive”.
